NCOA1 inh – human NCOA1 inhibition; HEK293 GAL4-SRC1 luciferase reporter, luminescence; inhibition, % at 3.6 µM; actives 0.12% (n = 360,000);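 active = inhibition above the campaign mean plus 3 SD, with each screening campaign given its own cutoff, cut at about 60% in these data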
NR2F2 inh – inhibitors of human COUP-TFII (NR2F2); P24468; actives 0.7% (n = 370,000); inhibition, % at 8.6 µM; HEK293T NGFI-A luciferase reporter, luminescence;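 active = inhibition above a per-plate cutoff, mean inhibition of test wells between control levels plus 3 SD, cut at about 38% in these data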;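 also: cells cotransfected with COUP-TFII expression vector driving the NGFI-A reporter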
SRC3 inh – human NCOA3 inhibition; HEK293 GAL4-SRC3 luciferase reporter, luminescence; inhibition, % at 3.6 µM; actives 0.17% (n = 360,000);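 active = inhibition above a per-campaign cutoff, the mean of all compounds plus 3 SD, cut at about 60% in these data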;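 also: higher means less SRC3-driven luciferase light from the GAL4 reporter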
LRH-1 inv ag – NR5A2 inverse agonism in reporter assay. O00482. HEK293T StAR-luciferase reporter, LRH-1 transfected, 24 h. inhibition, % at 3.6 µM. actives 0.13% (n = 360,000). AID 602396;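 active = inhibition above the mean inhibition of all tested compounds plus 3 SD, cut at about 73% in these data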
Target sequence (O00482 whole entry, looked up): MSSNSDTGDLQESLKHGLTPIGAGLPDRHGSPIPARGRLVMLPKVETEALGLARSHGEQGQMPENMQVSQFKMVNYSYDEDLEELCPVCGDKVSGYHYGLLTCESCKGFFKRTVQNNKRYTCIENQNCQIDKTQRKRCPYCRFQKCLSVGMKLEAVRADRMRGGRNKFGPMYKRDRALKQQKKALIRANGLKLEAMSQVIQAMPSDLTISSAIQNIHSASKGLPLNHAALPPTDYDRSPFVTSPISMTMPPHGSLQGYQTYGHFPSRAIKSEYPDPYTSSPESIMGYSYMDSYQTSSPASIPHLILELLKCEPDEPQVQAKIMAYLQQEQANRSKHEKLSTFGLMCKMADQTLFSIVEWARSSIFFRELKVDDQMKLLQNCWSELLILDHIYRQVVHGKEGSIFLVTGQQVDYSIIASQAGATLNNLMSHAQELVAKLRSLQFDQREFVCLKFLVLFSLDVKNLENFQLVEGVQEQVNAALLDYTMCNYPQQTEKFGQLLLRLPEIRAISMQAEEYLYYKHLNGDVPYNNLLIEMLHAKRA
NCOA2 inhibitor – inhibits human steroid receptor coactivator 2; Q15596; HEK293 GAL4-SRC2 luciferase reporter, luminescence; inhibition, % at 9 µM; actives 0.17% (n = 370,000); AID 651957;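 active = inhibition above the mean inhibition of all tested compounds plus 3 SD, set per campaign, cut at about 52% in these data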
Gal4-VP16 ctr – inhibits VP16 reporter, flagging COUP-TFII antagonist hits. actives 25% (n = 2,500). HEK293 Gal4-VP16 luciferase reporter, luminescence. shares compounds with NR2F2 inh. inhibition, % at 8.5 µM; in the data active = inhibition above about 13%
COUP-TFII conf – COUP-TFII (NR2F2) inhibition, confirmation assay; shares compounds with NR2F2 inh; HEK293 NGFI-A luciferase reporter, luminescence; inhibition, % at 8.5 µM; actives 45% (n = 2,500); AID 687008;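 active = mean inhibition over three repeats above a set limit taken from the earlier primary screen, cut at about 38% in these data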
Large screens that a line does not name were inactive (follow-up assays come after a bar, where shown). Sampled rows, rich in hits. Any-hit rate of the full collection: about 0.81%.

CNc1nc2c(c(=O)n(C)c(=O)n2C)n1Cc1ccccc1	NR2F2 inh 41.3 | Gal4-VP16 ctr inactive | COUP-TFII conf inactive
CCOC(=O)c1c(C)[nH]c(C(=O)OCC(=O)Nc2sccc2C(N)=O)c1C	NCOA1 inh 62.1, NR2F2 inh 52.2 | Gal4-VP16 ctr inactive | COUP-TFII conf 44.9
CC1CCN(C(=O)CSc2nnc(CNC(=O)COc3ccc(Cl)cc3)o2)CC1	none
Clc1ccccc1CN(Cc1ccccc1)c1ncnc2nc[nH]c12	none
Cn1c(Cc2cccs2)nnc1SCC(=O)Nc1ccc2cn[nH]c2c1	NR2F2 inh 41.8 (no result: NCOA1 inh, SRC3 inh, LRH-1 inv ag) | Gal4-VP16 ctr inactive | COUP-TFII conf inactive
Cc1cc(C(=O)COC(=O)c2cccnc2Cl)c(C)n1CC1CCCO1 (centres undefined)	NR2F2 inh 62.7 | Gal4-VP16 ctr inactive | COUP-TFII conf 55.5
COc1ccccc1NC(=S)NCc1ccccn1	none
COC(=O)C1CCN(Cc2nnc(-c3ccccc3)o2)CC1	none
COc1ccc(C(=O)Nc2ccc(S(=O)(=O)N3CCc4ccccc43)cc2)cc1	NR2F2 inh 59.1 | Gal4-VP16 ctr inactive | COUP-TFII conf 42.4
CCN1/C(=C\c2ccc3cc(C)ccc3[n+]2CC)Sc2cc(C)c(C)cc21	NR2F2 inh 67.3 | Gal4-VP16 ctr inactive | COUP-TFII conf 53.3
COCC1CCN(C(=O)c2cc(COc3cccc4cnccc34)on2)CC1	NR2F2 inh 53 | Gal4-VP16 ctr inactive | COUP-TFII conf inactive
O=C(Nc1ccc(OCc2ccccc2Cl)cc1)c1cccnc1	NR2F2 inh 38.0, NCOA2 inhibitor 67.3 | Gal4-VP16 ctr inactive | COUP-TFII conf inactive
NS(=O)(=O)c1ccc(NC(=S)N2CCN(c3ccc(Cl)c(Cl)c3)CC2)cc1	NR2F2 inh 37.9 | Gal4-VP16 ctr 13.2 | COUP-TFII conf inactive
COc1ccc(-c2csc(NC(=O)C3CCN(C(=O)c4ccc(F)cc4)CC3)n2)cc1OC	NR2F2 inh 55.1 | Gal4-VP16 ctr inactive | COUP-TFII conf inactive
Cc1ccccc1C(=O)N1CCN(c2ccc(NC(=O)c3ccc4c(c3)OCCO4)cc2)CC1	NR2F2 inh 68.5 | Gal4-VP16 ctr inactive | COUP-TFII conf 58.1
COc1cccc(NC(=S)N2C3CCCC2CC(NC(=O)C2CC2)C3)c1 (centres undefined)	none
O=C(Nc1ccc(N2CCCCCC2)cc1)c1ccccc1Cl	none
Cc1cc(C(=O)COC(=O)c2cc(O)c3ccccc3c2O)c(C)n1CC1CCCO1 (centres undefined)	none (no result: NR2F2 inh, NCOA2 inhibitor)
CSc1ccc(CN(C)C(=O)c2cccc(S(=O)(=O)NCc3ccccc3)c2)cc1	none
Cc1cc(-c2ccccc2)nc(SCc2ccc(C(=O)O)o2)n1	none
Cc1cc(C)n2c(Nc3ccc4c(c3)OCCO4)c(-c3cc4ccccc4o3)nc2n1	NR2F2 inh 51.3 (no result: NCOA1 inh, SRC3 inh) | Gal4-VP16 ctr inactive | COUP-TFII conf inactive
Cc1nc(N2CCN(C(=O)COc3ccccc3C)CC2)c2c3c(sc2n1)CCCC3	NR2F2 inh 75.7 (no result: NCOA1 inh, SRC3 inh, LRH-1 inv ag, NCOA2 inhibitor) | Gal4-VP16 ctr inactive | COUP-TFII conf inactive
N#CCSc1nnc(-c2sc3ccccc3c2Cl)o1	NR2F2 inh 53 | Gal4-VP16 ctr inactive | COUP-TFII conf 44
CC1CCCN(c2nc(NCc3ccco3)nc(N)c2[N+](=O)[O-])C1 (centres undefined)	NR2F2 inh 41.2 | Gal4-VP16 ctr inactive | COUP-TFII conf inactive
C=C1C(=O)[C@@]23[C@H](O)C[C@@H]4C(C)(C)CC[C@H](O)[C@]4(C)[C@@H]2C[C@H](O)[C@@H]1[C@H]3O	none
Cn1c(SCC(=O)Nc2ccc3cn[nH]c3c2)nnc1-c1cccs1	none
O=C(OC12CCCN(C1)/C(=C/c1ccncc1)C2)c1ccc(F)cc1 (centres undefined)	none (no result: NCOA1 inh, SRC3 inh, LRH-1 inv ag)
CC1=Nn2c(nnc2-c2ccccc2Cl)SC1	none
Cn1c(N=Nc2ccccc2)nc2ccccc21	none
O=c1[nH]ccc2c([N+](=O)[O-])cccc12	none
CN1CCCN(C(=O)c2cccc(Br)c2)CC1	none
CN(C)c1ccc(N=Nc2nc3ccccc3n2C)cc1	NR2F2 inh 60.6 | Gal4-VP16 ctr inactive | COUP-TFII conf inactive
COc1cc(-n2c(=O)c3ccccc3n(CC(=O)c3ccccc3)c2=O)cc(OC)c1OC	none
Cc1nnsc1C(=O)N/N=C/c1ccccc1	none
C#CC[N+](C)(C)CCCCCCCC	none
COc1ccc(-c2noc(CCCCC(=O)N3CCN(c4cc(C)ccc4C)CC3)n2)cc1	NR2F2 inh 82.0 | Gal4-VP16 ctr 21.7 | COUP-TFII conf 65.2
O=C(Nc1ccc(CN2CCOCC2)cc1)c1ccc(Cl)cc1	none
Cc1onc(-c2ccccc2)c1C(=O)NC(=S)NNC(=O)c1ccc(O)cc1O	NCOA1 inh 64.0, NR2F2 inh 50.4, SRC3 inh 72.6, LRH-1 inv ag 88.8 | Gal4-VP16 ctr 15.3 | COUP-TFII conf 54.3
O=[N+]([O-])c1ccc2nc(CNc3nc(N4CCOCC4)nc4c3ncn4-c3ccsc3)[nH]c2c1	NR2F2 inh 58.3 (no result: NCOA1 inh, SRC3 inh, LRH-1 inv ag, NCOA2 inhibitor) | Gal4-VP16 ctr 28.3 | COUP-TFII conf 48.1
C=CC[n+]1c(-c2ccc(Cl)cc2Cl)csc1Nc1c(C)n(C)n(-c2ccccc2)c1=O	NR2F2 inh 46 | Gal4-VP16 ctr inactive | COUP-TFII conf 40
CCN(CC)C(=O)CSc1nnc(-c2ccc(C(C)(C)C)cc2)n1-c1ccc(Cl)cc1	none (no result: NCOA1 inh, SRC3 inh, LRH-1 inv ag)
O=S(=O)(c1ccc(Cl)cc1)N1CCC(O)(CN2CCN(Cc3ccccc3)CC2)CC1	none
CCN(CC)c1ccc(/C=C/c2cccc[n+]2C)c(OC)c1	NR2F2 inh 77.6, LRH-1 inv ag 82.1 | Gal4-VP16 ctr 18.6 | COUP-TFII conf 73.7
CC(=O)NN1C(=O)/C(=C\c2ccccc2)SC1=S	none
CC(C)(C)c1ccc(OCCC(=O)OCC(=O)NC2CC2)cc1	NR2F2 inh 42.8 | Gal4-VP16 ctr 16.8 | COUP-TFII conf inactive
Cc1cc(C(=O)COC(=O)c2ccccc2NCCO)c(C)n1CC1CCCO1 (centres undefined)	NR2F2 inh 43.9 | Gal4-VP16 ctr inactive | COUP-TFII conf inactive
COc1ccc(C=C2CS(=O)(=O)CC(=Cc3ccc(OC)cc3)C2=O)cc1	NR2F2 inh 71.3 | Gal4-VP16 ctr 46.7 | COUP-TFII conf 64.5
Cc1cc(C(=O)COc2ccccc2C(N)=O)c(C)n1CC1CCCO1 (centres undefined)	NR2F2 inh 56.6 | Gal4-VP16 ctr inactive | COUP-TFII conf 39.3
Cc1ccc(NC(=O)CSc2ccc3c(c2)OCCO3)c(O)c1	NR2F2 inh 39.1 | Gal4-VP16 ctr inactive | COUP-TFII conf inactive
Clc1ccc(OCCN2CCN(c3ncnc4sccc34)CC2)cc1	NR2F2 inh 70.2 | Gal4-VP16 ctr inactive | COUP-TFII conf 63.5
COc1cccc(CN(C)C(=O)c2cccc(S(=O)(=O)N3CCN(c4ccccc4)CC3)c2)c1	none
Cc1ccc(-c2c[n+](Cc3cccc(Cl)c3)c3n2CCC3)cc1	NR2F2 inh 38.2 | Gal4-VP16 ctr inactive | COUP-TFII conf inactive
